The text below walks through data of the supplement of paper PMC10477191.

Molecules are shown by their SMILES. ± gives the standard deviation of the averaged measurements.

The assay concerns Drosophila ezoana antennal basiconic sensillum ab8. Nature of the assay: odor-evoked OSN spike response (post minus pre-stimulus); higher = stronger neuronal excitation. To be noted: odor dilution: 10^-4. The protocol:
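Single sensillum recordings from antennal basiconic sensilla of D. ezoana. A 500 ms pulse of odorant (10^-4 in mineral oil or DMSO) was delivered; the response is the change in action potential frequency between the 1 s pre- and post-stimulus windows (spikes/s).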
With `CC(C)=O` [acetone], the “odor-evoked OSN spike response” value worked out at 66.9 ± 31 spikes/s.
